# Records with an inconclusive call do not appear. Unmarked numbers belong to inactive results. Active and inactive are the calls of the source. The call rests on the fitted dose curve; in most records, active means well fitted inhibition curve with a large enough effect; inconclusive means small, poorly fitted or top-dose-only effect; inactive means no such curve, though single readings can be large or run the other way.
# Test: Primary qHTS for inhibitors of La Crosse Virus (LACV) - induced cell death in SH-SY5Y cells (AID 1508616);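 further: top concentration of the series differs between compounds; 0% = infected DMSO wells and 100% = uninfected DMSO wells; higher means more rescue of cells from virus-induced death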
# Conditions: SH-SY5Y LACV cytopathicity rescue, ATP luminescence, 6 d; series mostly up to 4.29 µM; activity change: at the top concentration
# In short: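 Rescue of virus-induced death was read as ATPLite luminescence after 6 days at 37C, scaled between DMSO wells with LACV and without virus. Cells were SH-SY5Y, 6000/well, infected at 0.01 MOI after compound addition.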
Structure (SMILES),outcome,activity change
O=C(O)Cc1cccc2ccccc12,inactive,–
Clc1ccc(C(c2ccc(Cl)cc2)n2cc[n+](CC(OCc3ccc(Cl)cc3Cl)c3ccc(Cl)cc3Cl)c2)cc1 (stereo not drawn),–,-12.1% [at 9.63 µM]
NC(N)=Nc1nc(CSCC/C(N)=N/S(N)(=O)=O)cs1,inactive,–

# Source: PubChem BioAssay (NCATS)
